Test results as given in PubChem BioAssay (Tox21).
“And” between values parts separate entries of the source, which are not always exact repeats. Identical values can stand only once. Results filed as inconclusive are left out. Entries that show only a call come without a potency. Where a structure was tested more than once in an assay, its records may differ in their call. The source made the active and inactive calls. Unless noted, the call rests on the fitted dose curve; in most records, active means well fitted curve in the direction sought with a large enough effect in the repeat runs; inconclusive means weak or mixed curves; inactive means no such curve, though single readings can be large; an effect the other way counts as inactive or inconclusive.

Assays:
[1] = qHTS assay to identify small molecule agonists of the androgen receptor (AR) signaling pathway in the presence of an antagonist - cell viability counter screen (AID 1259379); further: nearly all actives have a fitted effect of over 25% in size; further: potency means the concentration at half of the fitted maximal effect
Method in brief: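 Nilutamide-containing (3.0uM final) MDA-kb2 cultures, 3,000 cells/well, were treated with compounds across 15 concentrations. After 16 hr at 37C with no CO2, cell viability was determined by CellTiter-Fluor fluorescence in the luciferase assay wells.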

[2] = qHTS assay to identify small molecule agonists of the estrogen receptor beta (ER-beta) signaling pathway - cell viability counter screen (AID 1259380); further: nearly all actives have a fitted effect of over 30% in size; further: potency means the concentration at half of the fitted maximal effect
Method in brief: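 Steps: plate ER-beta-UAS-bla HEK293T cells, rest 6 hr; add compounds in DMSO; incubate 16 hr at 37C, 5% CO2; add FRET substrate 2 hr; add CellTiter-Glo, wait 30 min at room temperature; read luminescence.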

[3] = qHTS assay to identify small molecule antagonists of the estrogen receptor beta (ER-beta) signaling pathway - cell viability counter screen (AID 1259382); further: nearly all actives have a fitted effect of over 55% in size; further: potency means the concentration at half of the fitted maximal effect
Method in brief: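 Viability is scored by CellTiter-Glo luminescence (30 min, room temperature) in ER-beta-UAS-bla HEK293T wells already read for reporter fluorescence. Compound exposure lasts 16 hr at 37C alongside 1nM 17-beta-estradiol in charcoal-stripped serum medium.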

[4] = qHTS assay to identify small molecule agonists or antagonists of the thyroid stimulating hormone receptor (TSHR) signaling pathway - wild type cell line counter screen (AID 1259384; calls by dose curve)
Method in brief: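 Wild-type Hek293 cells, 800/well, 18 h at 37C, then compound with Ro20-1724 for 30 min RT. cAMP by HTRF (cAMP-d2/anti-cAMP cryptate), 1 h RT, fluorescence read. 15 concentrations, triplicates.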

[5] = biological target: Thyrotropin receptor (Homo sapiens) (UniProt P16473); assay: qHTS assay to identify small molecule antagonists of the thyroid stimulating hormone receptor (TSHR) signaling pathway (AID 1259385; calls by dose curve; further: nearly all actives have a fitted effect of over 20% in size)
Sequence of Thyrotropin receptor (Homo sapiens) (P16473 whole entry, looked up): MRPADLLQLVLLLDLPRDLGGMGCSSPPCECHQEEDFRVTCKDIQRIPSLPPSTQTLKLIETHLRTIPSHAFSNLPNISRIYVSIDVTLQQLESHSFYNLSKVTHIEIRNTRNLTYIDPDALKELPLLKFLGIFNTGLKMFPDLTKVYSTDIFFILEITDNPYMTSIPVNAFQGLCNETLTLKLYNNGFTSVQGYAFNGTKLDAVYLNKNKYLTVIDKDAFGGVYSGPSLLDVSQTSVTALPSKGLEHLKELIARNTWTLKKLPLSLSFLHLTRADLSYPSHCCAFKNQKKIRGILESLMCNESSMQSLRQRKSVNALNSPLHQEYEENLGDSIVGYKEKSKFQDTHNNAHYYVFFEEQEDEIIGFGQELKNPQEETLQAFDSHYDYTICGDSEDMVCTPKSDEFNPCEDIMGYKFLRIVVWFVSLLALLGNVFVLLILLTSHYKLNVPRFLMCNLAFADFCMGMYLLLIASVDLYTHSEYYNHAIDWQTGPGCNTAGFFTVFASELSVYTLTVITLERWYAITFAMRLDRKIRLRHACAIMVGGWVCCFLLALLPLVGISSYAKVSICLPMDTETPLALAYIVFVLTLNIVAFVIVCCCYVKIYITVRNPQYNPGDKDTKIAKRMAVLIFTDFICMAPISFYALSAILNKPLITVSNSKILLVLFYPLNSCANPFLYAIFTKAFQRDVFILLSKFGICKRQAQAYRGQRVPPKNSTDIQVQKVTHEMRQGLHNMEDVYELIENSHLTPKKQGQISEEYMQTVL
Method in brief: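 TSHR-HEK293 cells (800/well) plated 18 h, then compounds with Ro20-1724 and TSH at 1.5 ng/mL final, 30 min at room temperature. cAMP quantified by HTRF (cAMP-d2/anti-cAMP-cryptate, 1 h); 15 concentrations in triplicate.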

[6] = biological target: Estrogen receptor (Homo sapiens) (UniProt P03372); assay: qHTS assay to identify small molecule agonists of the estrogen receptor alpha (ER-alpha) signaling pathway in the presence of an antagonist (AID 1259383; calls by dose curve; further: top concentration of the series differs between compounds; nearly all actives have a fitted effect of over 15% in size)
Sequence of Estrogen receptor (Homo sapiens) (P03372 whole entry, looked up): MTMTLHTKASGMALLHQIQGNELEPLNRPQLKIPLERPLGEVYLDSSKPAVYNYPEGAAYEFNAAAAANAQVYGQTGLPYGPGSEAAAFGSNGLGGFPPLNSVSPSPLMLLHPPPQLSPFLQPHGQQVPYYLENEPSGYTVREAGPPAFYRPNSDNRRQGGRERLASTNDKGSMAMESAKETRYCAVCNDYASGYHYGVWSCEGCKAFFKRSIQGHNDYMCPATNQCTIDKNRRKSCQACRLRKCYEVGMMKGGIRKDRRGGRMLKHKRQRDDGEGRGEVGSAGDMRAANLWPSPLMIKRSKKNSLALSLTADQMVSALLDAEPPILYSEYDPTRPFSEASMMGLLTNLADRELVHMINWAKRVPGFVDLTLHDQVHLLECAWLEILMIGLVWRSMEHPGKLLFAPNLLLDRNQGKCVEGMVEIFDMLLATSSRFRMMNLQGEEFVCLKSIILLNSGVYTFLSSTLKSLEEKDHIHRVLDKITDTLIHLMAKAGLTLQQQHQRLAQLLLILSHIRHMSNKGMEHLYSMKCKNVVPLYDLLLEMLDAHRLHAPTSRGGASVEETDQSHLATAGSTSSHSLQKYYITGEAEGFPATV
Method in brief: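 Readout was ERE-driven luciferase luminescence in VM7Luc4E2 cells, which express full-length ER-alpha endogenously. Compounds were tested at 15 concentrations for 22hr alongside 10.0nM ICI-182,780 (final concentration).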

[7] = biological target: Estrogen receptor beta (Homo sapiens) (UniProt Q92731); assay: qHTS assay to identify small molecule agonists of the estrogen receptor beta (ER-beta) signaling pathway (AID 1259377; active means well fitted activation curve with a large enough effect in the signal ratio in the repeat runs, not every such curve was filed as active; the % refers to the signal ratio)
Sequence of Estrogen receptor beta (Homo sapiens) (Q92731 whole entry, looked up): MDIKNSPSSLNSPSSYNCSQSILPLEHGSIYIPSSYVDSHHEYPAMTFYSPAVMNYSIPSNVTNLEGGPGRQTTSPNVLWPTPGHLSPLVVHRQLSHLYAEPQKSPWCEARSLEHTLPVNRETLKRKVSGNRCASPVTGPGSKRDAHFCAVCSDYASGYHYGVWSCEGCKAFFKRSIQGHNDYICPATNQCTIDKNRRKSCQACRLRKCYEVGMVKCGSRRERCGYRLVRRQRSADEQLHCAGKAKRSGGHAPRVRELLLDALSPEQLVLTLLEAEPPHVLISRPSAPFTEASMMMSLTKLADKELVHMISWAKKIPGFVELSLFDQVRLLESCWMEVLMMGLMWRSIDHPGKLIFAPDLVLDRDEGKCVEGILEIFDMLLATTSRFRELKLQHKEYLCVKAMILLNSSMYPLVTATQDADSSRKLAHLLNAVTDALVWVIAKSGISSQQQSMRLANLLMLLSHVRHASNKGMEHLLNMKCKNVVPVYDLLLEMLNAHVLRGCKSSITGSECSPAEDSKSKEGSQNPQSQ
Method in brief: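 Read-out: beta-lactamase FRET fluorescence. Cell line: ER-beta-UAS-bla HEK293T in 2% charcoal-stripped FBS. Exposure: 16 hr at 37C. Substrate step: 2 h at room temperature.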

[8] = biological target: Estrogen receptor beta (Homo sapiens) (UniProt Q92731); assay: qHTS assay to identify small molecule antagonists of the estrogen receptor beta (ER-beta) signaling pathway (AID 1259378; active means well fitted inhibition curve with a large enough effect in the signal ratio in the repeat runs, not every such curve was filed as active; the % refers to the signal ratio; further: potency means the concentration at half of the fitted maximal effect)
Method in brief: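 ER-beta-UAS-bla HEK293T cells in 2% charcoal-stripped FBS medium treated with compound plus 1nM final 17-beta-estradiol for 16 hr at 37C. Beta-lactamase reporter read by FRET substrate fluorescence after 2 hours at room temperature.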

[9] = biological target: Androgen receptor (Homo sapiens) (UniProt P10275); assay: qHTS assay to identify small molecule agonists of the androgen receptor (AR) signaling pathway in the presence of an antagonist (AID 1259381; calls by dose curve; further: nearly all actives have a fitted effect of over 15% in size)
Sequence of Androgen receptor (Homo sapiens) (P10275 whole entry, looked up): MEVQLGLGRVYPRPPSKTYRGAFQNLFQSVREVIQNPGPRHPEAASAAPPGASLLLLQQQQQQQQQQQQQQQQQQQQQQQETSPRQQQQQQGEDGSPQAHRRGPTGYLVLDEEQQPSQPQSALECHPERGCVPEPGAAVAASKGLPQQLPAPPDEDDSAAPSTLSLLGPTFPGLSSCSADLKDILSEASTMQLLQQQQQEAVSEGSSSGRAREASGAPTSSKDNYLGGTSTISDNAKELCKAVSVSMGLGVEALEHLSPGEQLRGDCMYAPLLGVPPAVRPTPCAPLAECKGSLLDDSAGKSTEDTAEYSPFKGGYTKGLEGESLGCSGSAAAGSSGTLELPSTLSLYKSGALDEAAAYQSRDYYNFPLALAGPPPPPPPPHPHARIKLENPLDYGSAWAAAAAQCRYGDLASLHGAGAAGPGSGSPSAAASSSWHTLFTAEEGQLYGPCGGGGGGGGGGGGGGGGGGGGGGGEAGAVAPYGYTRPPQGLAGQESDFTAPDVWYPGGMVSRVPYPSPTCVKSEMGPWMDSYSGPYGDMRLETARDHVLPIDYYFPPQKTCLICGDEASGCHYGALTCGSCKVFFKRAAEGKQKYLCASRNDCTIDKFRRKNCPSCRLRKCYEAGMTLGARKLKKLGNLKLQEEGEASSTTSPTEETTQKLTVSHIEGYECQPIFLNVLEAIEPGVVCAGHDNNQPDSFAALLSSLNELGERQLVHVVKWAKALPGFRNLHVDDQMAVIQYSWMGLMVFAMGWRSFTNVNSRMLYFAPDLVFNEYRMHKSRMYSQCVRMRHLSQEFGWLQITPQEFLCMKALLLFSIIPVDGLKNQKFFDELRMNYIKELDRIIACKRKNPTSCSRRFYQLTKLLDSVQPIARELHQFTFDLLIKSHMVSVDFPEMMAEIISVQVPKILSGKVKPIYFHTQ
Method in brief: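 Reporter-gene luminescence from MDA-kb2 cells exposed 16hr at 37C (0% CO2) to 15-point compound titrations with 3.0uM final nilutamide as AR antagonist.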

Row | SMILES | Potency [1] | Potency [2] | Potency [3] | outcome [4] | Potency [5] | Potency [6] | Potency [7] | Potency [8] | outcome [9]
1 | Brc1cc(Oc2cc(Br)c(Br)c(Br)c2Br)c(Br)c(Br)c1Br | inactive | 6.89 µM (active) and inactive | inactive | inactive | inactive | – | – | – | –
2 | COC(=O)CCC(=O)OC | inactive | inactive | inactive | inactive | inactive | inactive | – | – | –
3 | CCCCC(CC)COC(=O)c1ccc(N(C)C)cc1 (stereo not given) | inactive | inactive | inactive | inactive | inactive | inactive | inactive | inactive | –
4 | O=C1c2cccc(O)c2C(=O)c2c(O)cccc21 | – | – | inactive | – | inactive | – | – | inactive | –
5 | c1ccc2sc(SSN3CCOCC3)nc2c1 | inactive | 30.6 µM (active) | – | inactive | – | inactive | – | – | –
6 | CCOCCOCCO | inactive | inactive | inactive | inactive | inactive | – | – | – | inactive
7 | Nc1ccc(S(=O)(=O)Nc2cnc3ccccc3n2)cc1 | inactive | inactive | inactive | inactive | inactive | – | inactive | inactive | –
8 | O=[N+]([O-])c1ccc2c(c1)Cc1ccccc1-2 | inactive | inactive | inactive | inactive | inactive | inactive | inactive | inactive | –
9 | CCCCCCCCCCCO | inactive | inactive | inactive | inactive | inactive | inactive | inactive | inactive | –
10 | O=C(c1ccc(OCCN2CCCCC2)cc1)c1c(-c2ccc(O)cc2)sc2cc(O)ccc12 | 61.2 µM (active) and 61.1 µM (active) and 26.6 µM (active) | 54.5 µM (active) and 34.4 µM (active) and 23.7 µM (active) | 54.5 µM (active) and 26.6 µM (active) | – | – | – | – | – | –
11 | C#C[C@]1(O)CC[C@H]2[C@@H]3CCC4=Cc5oncc5C[C@]4(C)[C@H]3CC[C@@]21C | inactive | 61.1 µM (active) and 29.8 µM (active) | 48.6 µM (active) and 26.6 µM (active) | inactive | inactive | inactive | – | 15.4 µM (active) | –
12 | Cc1ccc(C(=O)c2cc(O)c(O)c([N+](=O)[O-])c2)cc1 | 54.5 µM (active) and 29.8 µM (active) | inactive | inactive | inactive | inactive | – | – | – | –
